Source: PubChem BioAssay
Rows were chosen to be rich in hits. Some 19% of all compounds tested hit in one or more screens of this group.
Shiga toxin inh: Shiga toxin inhibition; Vero cells, Shiga toxin protein synthesis inhibition reporter; 9.2% of 290,000 active; inhibition, % at 38.7 µM; in the data active = inhibition mostly above about 28%, no sharp cut-off; inactive = mostly below about 43%; also: 0% is about no effect
AMA1 RON2 block: disrupts binding of P. falciparum AMA1 to RON2. AlphaScreen AMA1-biotinylated RON2 peptide binding. Potency, µM (top dose mostly 58.2 µM), inactives show top-dose activity change, negative = inhibition, actives largely listed as inhibitors. 0.2% of 360,000 active. AID 720542;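 also: potency is read from the fitted curve at half-maximal effect; 0% = vehicle wells and -100% = peptide control; nearly all actives have a fitted effect of over 45% in size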
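AMA1 (3D7) with his tag at 25 nM final met compounds first, then biotinylated RON2 peptide at 25 nM; detection used donor plus acceptor beads, 10 µg/mL apiece, read by AlphaScreen after 30 min at room temperature.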
Pf growth 48h: P. falciparum growth inhibition at 48 hours (one generation) | P. falciparum luciferase growth in erythrocytes, 48 h | Potency, µM (titrated, usually from 28.7 µM), for the others: top-dose activity change, negative = inhibition, actives largely listed as inhibitors | AID 504832 | 5.9% of 310,000 active; also: potency is read from the fitted curve at half-maximal effect; % is scaled to controls: 0 for no effect and ±100 for the full control effect
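Luciferase-expressing P. falciparum in infected erythrocytes (2% hematocrit, 0.1% parasitemia final) in RPMI 1640/0.5% Albumax were exposed to compound for 48 hours at 37 C, 5% CO2; growth read as luminescence.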
Cycloheximide cs: counter-screen for Shiga toxin inhibitors: cycloheximide protein synthesis inhibition; cell reporter, cycloheximide protein synthesis inhibition counterscreen; max response, %; 12% of 300,000 active; AID 2314; in the data active = max response mostly above about 13%, no sharp cut-off; inactive = mostly below about 14%; also: read at 38.3 µM for the half of the compounds with a filed dose; 0% is about no effect
Pf growth 96h: P. falciparum growth inhibition at 96 hour, primary screen for plastid delayed-death inhibitors; 6.9% of 320,000 active; Potency, µM (highest dose often 28.7 µM), for the others: at the top dose activity change, negative = inhibition, usual class: inhibitors; P. falciparum luciferase reporter growth, 96 h; also: potency is read from the fitted curve at half-maximal effect; % is scaled to controls: 0 for no effect and ±100 for the full control effect
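Two-generation exposure (96 h) targets delayed-death phenotype. Reporter parasites carrying integrated firefly luciferase, in red cells at 2% hematocrit and 0.05% parasitemia final, kept at 37 C, 5% CO2; luminescence loss indicates inhibition.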
SARS PLP yeast: inhibitors of SARS-CoV papain-like protease in yeast. Potency, µM (doses to about 32.9 µM), for inactives: top-dose activity, positive = growth rescue, most hits filed as activators. AID 485353. S. cerevisiae expressing SARS-CoV PLpro, growth rescue. 0.19% of 330,000 active; calls by dose curve; also: potency is read from the fitted curve at half-maximal effect; 0% is about no effect; nearly all actives have a fitted effect of over 55% in size
* hit, by the source's call; ? = inconclusive; · = no result shown; + = active, no number; [ ] = another dose, or the depositor's remark. Unless noted, calls follow the shape of the dose curve; as a rule, active = well fitted curve in the direction sought with a large enough effect; inconclusive = small, poorly fitted or top-dose-only effect, or another doubt; inactive = no such curve, though single readings can be large; an effect the other way counts as inactive or inconclusive.

SMILES	Shiga toxin inh	AMA1 RON2 block	Pf growth 48h	Cycloheximide cs	Pf growth 96h	SARS PLP yeast
CC(C)(C)OC(=O)NCCc1nnc(S(=O)(=O)Cc2ccc(Cl)cc2Cl)o1	-4	-2%	-13%	19*	8%	-1%
O=C1/C(=C/c2ccc(O)c(O)c2)Oc2ccccc21	77*	·	·	35*	·	·
Cc1cc(C)c(NC(N)=S)c(C)c1	10	?	-15%	-1	-18%	1%
CC(C)CN(CC(C)C)S(=O)(=O)N1CCC(C(=O)NCc2ccco2)CC1	-2	-3%	?	13	-9%	-1%
Cc1c(OCC(=O)NCCCn2ccnc2)ccc2c3c(c(=O)oc12)CCC3	1	-2%	-11%	-2	?	-1%
CC1CC(C)CN(CCCNC(=O)COc2cc(=O)n(C)c3ccccc23)C1 (stereo not drawn)	-1	1%	10µM*	-4	-5%	-15%
COC(=O)C1=C(C)Nc2nc3ccccc3n2C1c1cc(OC)c(OC)c(OC)c1 (stereo not drawn)	-5	-10%	1.9µM*	-3	?	0%
CCc1ccc(/C=N/NC(=O)c2cc(C)on2)s1	+	5%	31%	35*	-10%	-7%
CCC(=O)Nc1ccc(NC(=S)NC(=O)/C=C/c2ccccc2)cc1	-7	-2%	10%	5	-7%	-2%
CC(=O)Nc1cccc(-c2csc(N)n2)c1	30	6%	26%	-2	?	0%
O=[N+]([O-])c1nn(-c2ccc3c(c2)OCCO3)n(O)c1=Nc1ccc(Cl)cc1	117*	-11%	15%	34*	?	12%
CC(=O)N1N=C(c2c(-c3ccccc3)c3cc(Br)ccc3[nH]c2=O)CC1c1ccco1 (stereo not drawn)	9	0%	?	-2	5.2µM*	1%
O=C(NCCSc1ccccc1)c1ccccc1Cl	97*	-18%	250%	64*	-3%	-3%
Cc1cc(C)c(C)c(OCCCN(C)C)c1	-15	3%	?	-3	228%	10%
COc1ccc(/C=C2\CCC(C3CCCC3)C2=O)cc1OC (stereo not drawn)	49*	-1%	-20%	36*	-2%	0%
CC(=O)c1cccc(NC(=O)COC(=O)[C@@H](NC(=O)OCc2ccccc2)C(C)C)c1	-11	7%[11.6 µM]	1%	-7	-10%	-37%
Cc1cc2oc(C(=O)Nc3nonc3C)c(C)c2cc1Cl	1	9%	75%	8	8.3µM*	?
COC(=O)c1ccc2c(=O)[nH]c(COC(=O)c3c(-c4ccccc4)noc3C)nc2c1	·	5%	-26%	·	?	1%
CCCCn1nnc(NC(=O)c2ccc(-c3cccc(Cl)c3)o2)n1	68*	-4%	-10%	33*	60%	-12%
Cc1ccc(NC(=O)c2cnccn2)nc1	-5	9%	19%	-3	-8%	-1%
CCC(=O)Nc1cccc(NC(=S)NC(=O)c2ccc(Cl)cc2)c1	24	12%	115%	22*	?	1%
COc1ccc(-c2noc(C3CCCN(C(=O)c4cccs4)C3)n2)cc1 (stereo not drawn)	55	-6%	3%	18	·	?
O=S(=O)(c1ccc2ccccc2c1)N1CCN(C(=S)Nc2ccccc2F)CC1	-7	36%	1.7µM*	-1	3.3µM*	0%
CC1CCN(C(=O)CSc2nnc(-c3ccccc3F)o2)CC1	56*	0%	22%	15	29%	-1%
O=C(Nc1cccnc1)Nc1ccccc1Cl	93	-2%	34%	26*	·	-10%
COc1cc(/C(O)=C(\C#N)c2nc3ccccc3[nH]2)cc(OC)c1OC	8	70%	?	1	15µM*	0%
O=C(NCc1cccnc1)c1c[nH]c2cc3c(cc2c1=O)OCCO3	145*	14%	?	35*	?	-9%
